Calls of active or inactive are those of the source. Unless noted, the rule behind the calls is not given here.
Experiments:
[1] = HepG2 liver cancer cell viability effects, profiling panel, resazurin fluorescence, 24 h, PK04 Diversity Set (AID 1172); details: higher = more signal
[2] = basal S. cerevisiae growth modulation, no modifier, primary screen, OD600, strain BY4716, 24 h, basal condition (AID 1173); details: OD600, 24 h, higher = more signal, called active from +8 up or from −8 down
[3] = MM1S myeloma cell viability, profiling panel, resazurin fluorescence, basal, 24 h, PK04 Diversity Set (AID 1174); details: higher = more signal, called active from +8 up or from −8 down;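 note: MM1S multiple myeloma cell line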
[4] = target: Dihydroorotate dehydrogenase (quinone), mitochondrial (Plasmodium falciparum (isolate 3D7)) (UniProt Q08210); assay: PfDHODH enzyme inhibitors, primary screen, biochemical, C-terminal His tag, absorbance 600 nm (AID 1175); details: DCIP absorbance 600 nm, higher = more signal, called active from +8 up or from −8 down;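 note: recombinant parasite enzyme with a five histidine tag at its C terminus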
[5] = P. aeruginosa biofilm formation inhibitors, primary screen, strain PAO1, LB-PBS medium, absorbance 600 nm (AID 1176); details: P. aeruginosa PAO1 growth/biofilm, A600, 12 h; higher = more signal
[6] = S. cerevisiae RM11-1a growth modifiers, primary screen, strain RM11-1a, OD600, basal, 24 h (AID 1177); details: OD600, 24 h, higher = more signal, called active from +8 up or from −8 down;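 note: cultures grown under basal conditions with no added stressor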
[7] = E. coli acrAB mutant growth effects, primary screen, E. coli filamentation inducers, strain DRC39, OD650, 24 h (AID 1178); details: higher = more signal, called active from +8 up or from −8 down;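 note: growth measured as culture turbidity by optical density at 650 nm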
[8] = E. coli acrAB mutant growth effects, primary screen, E. coli filamentation inducers, strain DRC39, OD650, 48 h (AID 1179);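 note: screen aims at cell division blockers that make cells filament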; details: E. coli DRC39 delta-acrAB growth, higher = more signal, called active from +8 up or from −8 down
[9] = RPMI8226 myeloma cell viability, profiling panel, resazurin fluorescence, basal, 24 h, PK04 Diversity Set (AID 1180); details: higher = more signal;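 note: RPMI8826 multiple myeloma cell line at 5000 cells per well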
[10] = target: E3 ubiquitin-protein ligase XIAP (Homo sapiens) (UniProt P98170); assay: XIAP binders, primary screen, biophysical, small-molecule microarray, fluorescence 635 nm (AID 1181); details: small-molecule microarray binding, higher = more signal;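 note: score merges 667 nm emission and signal to noise over triplicate slides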
[11] = test system: XIP peptide (Xip251-270) binding; assay: small-molecule binders of XIP peptide, primary screen, biochemical, small-molecule microarray, fluorescence 635/667 nm, 0.1 µg/mL protein (AID 1182); details: fluorescent protein binding, 635 nm, higher = more signal, called active from +8 up or from −8 down
XIP peptide (Xip251-270) = assay: small-molecule binders of XIP peptide, primary screen, biochemical, small-molecule microarray, fluorescence 635/667 nm, 0.5 µg/mL protein (AID 1183); details: small-molecule microarray binding, fluorescence 635 nm; higher = more signal
[12] = Plasmodium falciparum growth inhibition, primary screen, strain 3D7, DAPI fluorescence, 100 nL (AID 1184);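 note: parasites grown inside human red blood cells in medium with human serum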; details: P. falciparum 3D7 growth, 3 d, higher = more signal
[13] = target: Homeobox protein Hox-A13 (Mus musculus) (UniProt Q62424); assay: inhibitors of HoxA13-DNA binding, primary screen, biochemical, fluorescence polarization, labeled oligonucleotide (AID 1185); details: 15 min, higher = more signal, called active from +8 up or from −8 down
Chain of Homeobox protein Hox-A13 (Mus musculus) (Q62424 whole entry, looked up): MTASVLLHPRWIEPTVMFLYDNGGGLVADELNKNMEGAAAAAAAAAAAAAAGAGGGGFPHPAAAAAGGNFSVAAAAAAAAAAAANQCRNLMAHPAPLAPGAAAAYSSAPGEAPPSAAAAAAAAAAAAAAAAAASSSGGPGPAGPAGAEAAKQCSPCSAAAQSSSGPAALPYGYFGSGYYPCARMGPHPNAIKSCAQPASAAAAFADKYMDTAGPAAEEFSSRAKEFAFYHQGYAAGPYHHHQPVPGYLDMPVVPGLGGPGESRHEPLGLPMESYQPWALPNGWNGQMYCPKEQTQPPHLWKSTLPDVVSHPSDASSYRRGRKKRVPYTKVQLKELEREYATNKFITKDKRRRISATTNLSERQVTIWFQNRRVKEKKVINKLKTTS

Chain of Dihydroorotate dehydrogenase (quinone), mitochondrial (Plasmodium falciparum (isolate 3D7)) (Q08210 whole entry, looked up): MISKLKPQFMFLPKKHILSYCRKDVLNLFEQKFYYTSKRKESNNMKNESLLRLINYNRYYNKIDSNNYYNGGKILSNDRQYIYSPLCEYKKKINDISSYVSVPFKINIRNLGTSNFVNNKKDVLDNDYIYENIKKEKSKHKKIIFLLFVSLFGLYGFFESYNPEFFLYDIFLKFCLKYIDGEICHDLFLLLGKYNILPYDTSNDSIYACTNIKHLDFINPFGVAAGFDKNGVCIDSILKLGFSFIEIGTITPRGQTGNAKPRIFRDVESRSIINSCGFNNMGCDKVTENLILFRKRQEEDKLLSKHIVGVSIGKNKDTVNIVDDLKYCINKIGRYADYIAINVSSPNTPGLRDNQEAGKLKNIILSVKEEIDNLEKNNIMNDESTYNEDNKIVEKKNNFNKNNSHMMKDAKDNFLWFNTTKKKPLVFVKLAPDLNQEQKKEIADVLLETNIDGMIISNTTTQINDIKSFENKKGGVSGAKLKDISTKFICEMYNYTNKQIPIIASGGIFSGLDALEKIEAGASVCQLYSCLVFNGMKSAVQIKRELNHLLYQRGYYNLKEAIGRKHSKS
Chain of E3 ubiquitin-protein ligase XIAP (Homo sapiens) (P98170 whole entry, looked up): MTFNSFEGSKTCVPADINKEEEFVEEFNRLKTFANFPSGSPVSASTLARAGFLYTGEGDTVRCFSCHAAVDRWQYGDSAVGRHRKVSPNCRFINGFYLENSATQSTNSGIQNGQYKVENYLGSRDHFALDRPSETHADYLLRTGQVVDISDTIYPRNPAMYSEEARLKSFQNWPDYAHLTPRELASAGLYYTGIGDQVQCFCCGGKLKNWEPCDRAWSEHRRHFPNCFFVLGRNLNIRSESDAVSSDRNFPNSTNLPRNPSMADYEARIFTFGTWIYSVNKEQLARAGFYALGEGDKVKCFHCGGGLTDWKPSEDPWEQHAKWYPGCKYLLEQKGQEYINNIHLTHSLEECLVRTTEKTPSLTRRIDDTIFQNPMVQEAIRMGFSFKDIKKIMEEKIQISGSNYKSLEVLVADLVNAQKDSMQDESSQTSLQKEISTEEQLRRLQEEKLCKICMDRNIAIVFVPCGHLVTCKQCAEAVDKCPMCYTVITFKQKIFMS

Compound | z-score [1] | z-score [2] | z-score [3] | composite z-score [4] | z-score [5] | z-score [6] | z-score [7] | z-score [8] | z-score [9] | composite z-score [10] | composite z-score [11] | composite z-score (XIP peptide (Xip251-270)) | z-score [12] | z-score [13]
CCOC(=O)CCN1C(=O)[C@H]2[C@H]3[C@H](O)[C@H](O)CC(=NNC(=O)OCc4ccc(OC)cc4)[C@H]3CC[C@H]2C1=O | 0.0785 | -3 (inactive) | -0.451 (inactive) | 0.0913 (inactive) | 1.07 (inactive) | -0.595 (inactive) | -0.653 (inactive) | -0.652 (inactive) | -0.244 | 0.12 | 0.353 (inactive) | 0.277 | 0.144 | -3.67 (inactive)
COC(=O)CC=C[C@@H](C)[C@@H](C=NOC[C@@H](C)[C@H](OCc1ccccc1)C(C)C)OC | -1.01 | 0.285 (inactive) | 0.405 (inactive) | 0.957 (inactive) | -0.892 (inactive) | 0.169 (inactive) | -0.213 (inactive) | -0.442 (inactive) | -0.286 | -0.118 | 0.0918 (inactive) | -0.0012 | -0.469 | -3.36 (inactive)
CO[C@H]1COC(=O)CCC[C@H](C)[C@H](OC)COC(=O)CC=C[C@@H]1C | 0.631 | -2.21 (inactive) | 0.364 (inactive) | -1.04 (inactive) | -0.692 (inactive) | -1.93 (inactive) | 0.115 (inactive) | 0.757 (inactive) | 0.541 | 0.0593 | 0.239 (inactive) | 0.0648 | -0.116 | -0.695 (inactive)
COC(=O)[C@H](C)NC(=O)CCC1CC(OC(=O)NCc2cccc3ccccc23)CC2(CCCC(COC(=O)NCCC(C)C)O2)O1 (some centres undefined) | 0.817 | -0.274 (inactive) | 0.505 (inactive) | -1.24 (inactive) | -0.0691 (inactive) | -0.186 (inactive) | 0.443 (inactive) | 0.594 (inactive) | 0.452 | -0.191 | -0.477 (inactive) | 0.468 | -1.57 | -5.31 (inactive)
CCc1cc2c(nc1CC)CCN(CCC(C)=NOC[C@@H](C)[C@H](OCc1ccccc1)C(C)C)C2 | -0.0541 | -0.258 (inactive) | 0.0348 (inactive) | -1.67 (inactive) | -0.537 (inactive) | -2.21 (inactive) | -0.231 (inactive) | -0.313 (inactive) | -0.261 | -0.11 | -0.259 (inactive) | -0.125 | 0.23 | -3.53 (inactive)
O=C(NN=C1C[C@@H](O)[C@@H](O)[C@@H]2[C@@H]3C(=O)N(Cc4ccc5c(c4)OCO5)C(=O)[C@@H]3CC[C@@H]12)OCc1ccccc1 | 0.0352 | -1.59 (inactive) | 0.987 (inactive) | -2.65 (inactive) | -0.683 (inactive) | -1.09 (inactive) | 0.747 (inactive) | -0.715 (inactive) | -0.32 | -0.152 | 0.244 (inactive) | 0.0195 | -1.1 | -3.09 (inactive)
CCCC[C@H]1CN2[C@@H](CC[C@@H](C)[C@@H]2c2ccc(Br)cc2)C(=O)O1 | 0.314 | -2.36 (inactive) | 1.05 (inactive) | -0.355 (inactive) | -0.515 (inactive) | 0.0621 (inactive) | -0.959 (inactive) | -0.985 (inactive) | 0.919 | 0.127 | 0.977 (inactive) | 0.476 | -0.278 | -3.59 (inactive)
C=C(C)C(=O)OC[C@H]1CN2[C@@H](CC[C@@H](C)[C@@H]2c2ccc(Br)cc2)C(=O)O1 | 0.497 | -1.84 (inactive) | -0.255 (inactive) | 0.672 (inactive) | -0.136 (inactive) | 0.912 (inactive) | 0.644 (inactive) | -1.77 (inactive) | -0.314 | 0.256 | 0.414 (inactive) | -0.102 | 1.05 | -2.2 (inactive)
C[C@@H]1CC[C@H]2C(=O)OC(Cc3ccccc3)CN2[C@H]1c1ccc(Br)cc1 (some centres undefined) | 0.352 | -3.48 (inactive) | 0.417 (inactive) | 0.637 (inactive) | -0.658 (inactive) | 0.2 (inactive) | 1.06 (inactive) | 0.485 (inactive) | -0.726 | 0.0299 | -0.0207 (inactive) | 0.276 | 0.695 | -3.22 (inactive)
CCOC(=O)[C@H](Cc1ccccc1)NC(=O)CCC1CC(OC(=O)NCCc2ccc(F)cc2)CC2(CCCC(COC(=O)NCCOc3ccccc3)O2)O1 (some centres undefined) | 0.121 | -0.245 (inactive) | -0.02 (inactive) | -0.189 (inactive) | 0.651 (inactive) | 0.408 (inactive) | 0.417 (inactive) | 0.343 (inactive) | 0.194 | -0.0166 | -0.337 (inactive) | 0.401 | -1.7 | -2.88 (inactive)
CC(CCN1CCCc2nc(C)c(C)cc21)=NO[C@@H](C)c1cn([C@H](CO)Cc2ccccc2)nn1 | -0.333 | 0.472 (inactive) | 0.0688 (inactive) | -1.1 (inactive) | -0.725 (inactive) | 0.792 (inactive) | 0.851 (inactive) | 0.961 (inactive) | -0.789 | 0.115 | 0.51 (inactive) | 0.244 | 0.221 | -0.829 (inactive)
CON=C(C)CCN1CCCCc2nc(C)c(C)cc21 | -0.18 | -0.571 (inactive) | 0.183 (inactive) | -1.07 (inactive) | 0.323 (inactive) | -0.11 (inactive) | 0.852 (inactive) | -0.78 (inactive) | 0.6 | 0.496 | 0.0459 (inactive) | 0.49 | 1.06 | -2.24 (inactive)
CC(C)=CCCC(C)=CCON=C1C[C@@H](O)[C@@H](O)[C@@H]2[C@@H]3C(=O)N([C@@H](C)c4ccccc4)C(=O)[C@@H]3CC[C@@H]12 | -0.243 | 0.408 (inactive) | -0.32 (inactive) | -0.0515 (inactive) | 0.283 (inactive) | -0.471 (inactive) | -0.464 (inactive) | -0.131 (inactive) | -0.249 | -0.0476 | 0.0439 (inactive) | 0.242 | -0.81 | -1.3 (inactive)
CC(=O)OC[C@H]1O[C@@H](ON=C(C)CCN2CCCCc3nc(C)c(C)cc32)[C@H](OC(C)=O)[C@@H](OC(C)=O)[C@@H]1OC(C)=O | -0.077 | -0.436 (inactive) | 0.382 (inactive) | -2.52 (inactive) | -0.679 (inactive) | -1.15 (inactive) | -1.24 (inactive) | -0.816 (inactive) | -0.0356 | 0.0899 | -0.0733 (inactive) | 0.566 | -0.98 | -3.93 (inactive)
CC(C)[C@@H](OCc1ccccc1)[C@H](C)C=NOC[C@@H](O)[C@H]1O[C@@H]2OC(C)(C)O[C@@H]2[C@H]1O | -0.752 | -0.848 (inactive) | -0.587 (inactive) | 0.188 (inactive) | 0.241 (inactive) | 1.28 (inactive) | 0.0024 (inactive) | -1.79 (inactive) | -0.766 | 0.191 | -0.12 (inactive) | 0.258 | -0.489 | -1.24 (inactive)
CC(C)(C)N1C(=O)[C@H]2[C@@H]3C(=CC[C@H]2C1=O)C(=O)[C@H]1O[C@H]1[C@H]3O | -4.22 | -4.73 (inactive) | -7.59 (inactive) | -2.71 (inactive) | -0.331 (inactive) | -3.03 (inactive) | -0.662 (inactive) | -0.613 (inactive) | -5.04 | -0.178 | 0.139 (inactive) | 0.283 | -2.38 | -5.76 (inactive)
CON=C[C@@H](OC)[C@H](C)C=CCC(=O)OC | 0.0392 | -0.117 (inactive) | 0.293 (inactive) | -0.241 (inactive) | 0.0738 (inactive) | -0.557 (inactive) | -0.311 (inactive) | -2.25 (inactive) | -0.274 | -0.162 | -1.44 (inactive) | -0.499 | -0.166 | -0.326 (inactive)
CC(=O)OC[C@H]1O[C@@H](ON=C2[C@H]3CCn4c(=O)n(-c5ccccc5)c(=O)n4[C@H]3[C@H](O)[C@@H]3O[C@H]23)[C@H](OC(C)=O)[C@@H](OC(C)=O)[C@@H]1OC(C)=O | -0.779 | -0.499 (inactive) | -0.718 (inactive) | -1.44 (inactive) | -0.443 (inactive) | -0.184 (inactive) | 0.435 (inactive) | 0.381 (inactive) | -1.1 | -0.174 | -0.455 (inactive) | 0.292 | -0.541 | -4.07 (inactive)
CC(CCN1CCCc2nc(C)c(C)cc21)=NO[C@H](C)c1cn([C@H](CO)Cc2ccccc2)nn1 | -0.325 | 0.454 (inactive) | 0.307 (inactive) | 1.27 (inactive) | -0.291 (inactive) | 0.512 (inactive) | -0.801 (inactive) | -0.922 (inactive) | 0.0883 | 0.0015 | -0.0325 (inactive) | 0.532 | -2.52 | -7.43 (inactive)
CC(=O)OC[C@H]1O[C@H](CC=NO[C@@H](C)c2cc(-c3c(C)cc(C)cc3C)no2)C=C[C@@H]1OC(C)=O | -0.583 | 0.493 (inactive) | -0.523 (inactive) | 0.272 (inactive) | -1.17 (inactive) | 0.142 (inactive) | 0.165 (inactive) | 0.105 (inactive) | 0.138 | -0.126 | 0.205 (inactive) | -0.445 | -0.863 | -5.88 (inactive)
CCCNC(=O)OC[C@H]1O[C@H](CCON=C[C@@H](C)[C@H](OCc2ccccc2)C(C)C)C=C[C@@H]1Oc1ccc(OC)cc1 | -0.208 | -0.682 (inactive) | -2.5 (inactive) | -1.78 (inactive) | -0.242 (inactive) | -2.27 (inactive) | 0.0465 (inactive) | 0.428 (inactive) | -0.58 | -0.357 | 0.196 (inactive) | -0.267 | -0.591 | -3.32 (inactive)
